# Source: PubChem BioAssay (The Scripps Research Institute Molecular Screening Center)
# SRC1 TRFRET art = TR-FRET detection interference compounds, primary screen, artefact control for PPARgamma SRC-1 recruitment agonists, biochemical, TR-FRET emission ratio. TR-FRET detection artefact counter-screen; hits give high values. TR-FRET ratio at 8 µM. 0.34% of 99,000 active. AID 1051, 2008; in the data active = TR-FRET ratio above about 2300
# PPARg SRC-3 ag = PPARgamma agonists recruiting SRC-3 coactivator, primary screen, biochemical | biochemical PPARgamma/SRC-3 coactivator recruitment assay | Peroxisome proliferator-activated receptor gamma (Homo sapiens), P37231 | 0.26% of 200,000 active | AID 731, 2007 | activation, % at 8 µM; in the data active = activation above about 23%;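 also: 0% = DMSO and 100% = reference agonist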
# SRC2 TRFRET art = TR-FRET signal artefacts, primary screen, artefact control for PPARgamma SRC-2 agonist project, biochemical; TR-FRET artefact counter-screen; hits give high values; TR-FRET ratio at 8 µM; 0.4% of 200,000 active; in the data active = TR-FRET ratio above about 2000
# SRC3 TRFRET art = TR-FRET detection interference compounds, artefact control for PPARgamma SRC-3 recruitment agonists, biochemical, TR-FRET ratio. TR-FRET ratio at 8 µM. TR-FRET artefact counter-screen, PPARgamma/SRC-3 format; hits give high values. 0.39% of 99,000 active; in the data active = TR-FRET ratio above about 2000
# PPARg SRC2 recr = agonists of PPARg-SRC-2 recruitment, primary screen, biochemical, HTS. PPARgamma LBD-SRC-2 recruitment. Peroxisome proliferator-activated receptor gamma (Homo sapiens), P37231. AID 1032, 2008. 0.34% of 200,000 active. activation, % at 8 µM;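 also: 0% = vehicle and 100% = reference agonist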
# PPARg SRC1 recr = PPARgamma agonists recruiting SRC-1 coactivator, primary screen, biochemical; activation, % at 8 µM; AID 631, 2007; 0.41% of 200,000 active; PPARgamma-SRC-1 coactivator recruitment biochemical assay; Peroxisome proliferator-activated receptor gamma (Homo sapiens), P37231; in the data active = activation above about 19%;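 also: 0% = DMSO and 100% = reference agonist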
# PPARg SRC2 ag = agonists of PPARgamma SRC-2 coactivator recruitment, confirmation, biochemical, HTS; shares compounds with PPARg SRC-3 ag; biochemical SRC-2 recruitment by PPARgamma; activation, % at 8 µM; 52% of 790 active;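 also: 0% = vehicle alone and 100% = reference agonist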
# PPARg SRC1 ag = PPARgamma agonists recruiting SRC-1 coactivator, confirmation, biochemical; shares compounds with PPARg SRC-3 ag; PPARgamma–SRC-1 coactivator recruitment biochemical assay; activation, % at 8 µM; 43% of 790 active; AID 1300, 2008; in the data active = activation above about 20%;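 also: 0% = vehicle wells and 100% = reference agonist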
# PPARg SRC3 conf = PPARgamma-driven SRC-3 coactivator recruitment agonists, confirmation, biochemical; shares compounds with PPARg SRC-3 ag; biochemical PPARgamma-SRC-3 coactivator recruitment, agonist mode; activation, % at 8 µM; 29% of 790 active; in the data active = activation above about 24%;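 also: 0% = vehicle wells and 100% = reference agonist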
# Target sequence (P37231 whole entry, looked up): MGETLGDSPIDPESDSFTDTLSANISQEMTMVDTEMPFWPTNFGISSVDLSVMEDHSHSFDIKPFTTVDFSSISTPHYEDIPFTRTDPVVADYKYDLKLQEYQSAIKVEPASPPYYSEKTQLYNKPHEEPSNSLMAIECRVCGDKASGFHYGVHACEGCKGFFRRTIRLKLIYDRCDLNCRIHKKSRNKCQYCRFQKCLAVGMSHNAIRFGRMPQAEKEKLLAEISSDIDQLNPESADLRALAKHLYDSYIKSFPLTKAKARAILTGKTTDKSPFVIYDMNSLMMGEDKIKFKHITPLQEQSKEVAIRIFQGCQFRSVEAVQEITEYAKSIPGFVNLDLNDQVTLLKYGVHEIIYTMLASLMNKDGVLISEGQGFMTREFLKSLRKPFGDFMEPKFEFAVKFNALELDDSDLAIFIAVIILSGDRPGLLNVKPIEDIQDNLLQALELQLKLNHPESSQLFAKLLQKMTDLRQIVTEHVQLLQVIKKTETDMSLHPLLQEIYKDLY
# Target sequence (Q9Y6Q9 whole entry, looked up): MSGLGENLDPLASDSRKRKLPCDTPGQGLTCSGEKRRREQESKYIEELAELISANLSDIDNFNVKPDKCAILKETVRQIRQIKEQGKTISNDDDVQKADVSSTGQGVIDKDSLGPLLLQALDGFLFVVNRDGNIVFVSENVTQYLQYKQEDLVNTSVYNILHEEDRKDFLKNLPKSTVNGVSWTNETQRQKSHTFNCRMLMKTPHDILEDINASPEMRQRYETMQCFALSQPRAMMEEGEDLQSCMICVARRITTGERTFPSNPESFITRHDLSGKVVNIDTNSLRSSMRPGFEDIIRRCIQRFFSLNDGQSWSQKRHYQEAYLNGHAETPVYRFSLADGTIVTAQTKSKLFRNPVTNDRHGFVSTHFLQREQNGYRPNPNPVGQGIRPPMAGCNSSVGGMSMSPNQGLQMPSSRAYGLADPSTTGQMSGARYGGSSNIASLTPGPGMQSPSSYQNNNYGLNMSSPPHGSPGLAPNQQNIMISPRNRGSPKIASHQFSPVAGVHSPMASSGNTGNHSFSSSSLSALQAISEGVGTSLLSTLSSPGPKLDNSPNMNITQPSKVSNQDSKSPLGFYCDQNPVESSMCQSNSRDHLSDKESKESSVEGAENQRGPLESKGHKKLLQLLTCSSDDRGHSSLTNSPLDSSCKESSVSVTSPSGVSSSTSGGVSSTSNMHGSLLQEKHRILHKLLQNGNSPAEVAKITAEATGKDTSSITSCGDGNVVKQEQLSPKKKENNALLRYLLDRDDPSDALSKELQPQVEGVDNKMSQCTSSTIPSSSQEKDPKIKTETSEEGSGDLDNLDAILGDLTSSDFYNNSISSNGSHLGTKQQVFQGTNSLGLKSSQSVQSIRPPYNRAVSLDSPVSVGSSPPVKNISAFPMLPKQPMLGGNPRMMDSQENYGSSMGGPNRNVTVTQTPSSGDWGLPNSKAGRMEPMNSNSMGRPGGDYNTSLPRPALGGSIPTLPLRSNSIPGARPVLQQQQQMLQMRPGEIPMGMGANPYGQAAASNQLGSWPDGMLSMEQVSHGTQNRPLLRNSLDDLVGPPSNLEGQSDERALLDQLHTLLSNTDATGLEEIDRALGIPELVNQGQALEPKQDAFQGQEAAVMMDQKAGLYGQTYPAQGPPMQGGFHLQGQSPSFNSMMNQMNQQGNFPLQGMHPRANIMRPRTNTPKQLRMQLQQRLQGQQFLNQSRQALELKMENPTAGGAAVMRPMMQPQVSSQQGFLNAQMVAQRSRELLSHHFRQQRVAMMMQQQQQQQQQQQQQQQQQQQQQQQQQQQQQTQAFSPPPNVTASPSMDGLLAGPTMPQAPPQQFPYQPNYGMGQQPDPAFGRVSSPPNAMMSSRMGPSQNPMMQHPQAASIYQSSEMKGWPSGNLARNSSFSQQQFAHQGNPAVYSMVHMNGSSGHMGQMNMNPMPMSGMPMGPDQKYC
# * hit, by the source's call; . = no result shown. A selection: hits, their analogues and other compounds. The true share with any hit is near 0.9%. Rule as the data show it, unless noted: active = activation above about 22%; inactive = the rest.
SMILES,SRC1 TRFRET art,PPARg SRC-3 ag,SRC2 TRFRET art,SRC3 TRFRET art,PPARg SRC2 recr,PPARg SRC1 recr,PPARg SRC2 ag,PPARg SRC1 ag,PPARg SRC3 conf
COc1ccc(C(=O)Nc2nc3ccc4nc(C)sc4c3s2)cc1,.,56.4*,1790,.,14.1,66.8*,44.6*,28.8*,27.2*
CN(C)c1ccc(/C=N/OC(=O)Nc2ccccc2Cl)cc1,1735,7.0,1741,1776,5.6,8.9,.,.,.
CCN(CC)S(=O)(=O)c1cnccc1N1CCN(c2cccc(Cl)c2)CC1,1636,1.5,1440,1358,-5.0,2.0,.,.,.
Cc1cc(C)c2c(=O)[nH]c(SCC(=O)NCc3ccccc3)nc2n1,.,-2.6,1619,.,-0.7,-2.9,.,.,.
COc1ccc(CCNC(=O)CSc2ccc(-c3cccs3)nn2)cc1OC,1672,-9.2,1443,1598,-6.1,0.4,.,.,.
Cc1ccc(-c2csc(N/N=C/c3ccco3)n2)cc1,.,8.8,1751,.,3.1,-4.8,.,.,.
Cc1ccc(S(=O)(=O)N2CCC(C(=O)N/N=C/c3cccnc3)CC2)cc1,1576,-3.5,1501,1394,-4.3,-1.4,.,.,.
COc1ccc(-c2cc(=O)c3ccccc3s2)cc1,.,0.5,1505,.,-4.4,0.5,.,.,.
CCC(CC)NC(=O)CCCSc1nc2ccccc2[nH]1,2097,5.1,1754,1687,-1.4,9.8,.,.,.
COc1ccc(CNC(=O)CSc2nc(-c3ccccc3)cc(-c3cccs3)c2C#N)cc1,.,22.5,3077*,.,55.0*,14.4,25.6*,24.6*,13.4
CCc1ccccc1S(=O)(=O)Cc1ccc(C(=O)NCc2cccs2)o1,1634,-0.8,1697,1436,13.1,7.2,.,.,.
COc1ccc(CC(=O)NCc2nnc(SCCOc3ccccc3)n2C)cc1,.,3.1,1523,.,10.1,18.8*,3.2,1.5,1.6
O=C1C=C(c2cccs2)CC(c2cccs2)C1n1cnc([N+](=O)[O-])c1 (stereo not drawn),.,26.0*,1790,.,20.2,11.7,17.8,19.7*,11.7
CCCCOC(=O)C(C)Nc1n[nH]c(=O)[nH]c1=O (stereo not drawn),.,2.7,1335,.,3.2,0.4,.,.,.
COc1cc2oc(=O)c(Br)c(C)c2c(OC)c1OC,.,62.4*,2553*,.,46.5*,41.4*,40.4*,33.6*,24.3*
COc1cccc(CNC(=O)CSc2cc(=O)n(C)c3ccccc23)c1,2682*,21.1,2371*,2024,23.1*,42.2*,36.2*,25.0*,24.3*
Cc1cccc(N=C2NC(=O)S/C2=C\c2ccco2)c1,2337*,-0.9,1634,1601,12.5,21.5*,5.8,9.2,4.2
CCOC(=O)c1cnc2c(C(F)(F)F)cccc2c1N1CCOCC1,.,-3.0,1583,.,-0.8,-9.0,.,.,.
CC(C)OC(=O)C(C)Nc1n[nH]c(=S)[nH]c1=O (stereo not drawn),3785*,45.1*,3006*,3327*,66.2*,71.3*,98.2*,73.8*,63.5*
COc1ccc(N(CN2C(=O)C3CC=CCC3C2=O)C(=O)c2ccco2)cc1 (stereo not drawn),.,12.1,1738,.,4.9,18.7*,5.3,2.6,2.2
COc1ccc(-c2nc(-c3cccs3)c(-c3cccs3)[nH]2)cc1OC,.,29.7*,2267*,.,28.1*,23.0*,35.3*,30.7*,26.0*
